The AC50 is the concentration at which the activity in the assay is half-maximal.

Calls of active or inactive are those of the source. The calls were made as follows: active = hit-call score of the fitted dose curve at least 0.9, where 1 is the maximum; inactive = score below 0.9.

Assay [1] is described as follows: BSK_CASM3C_SRB: Viability Assessment in the BioMAP Diversity Plus: CASM3C Assay (AID 2283050).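 Also: cells exposed to compound for 24 h.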 Conditions: primary human coronary artery smooth muscle cells.
Read-out in assay [2]: Thrombomodulin, THBD (gene 7056)
In words: BSK_CASM3C_Thrombomodulin: BioMAP Diversity Plus: CASM3C Assay for Thrombomodulin Biomarker Activity (AID 2283051).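 Also: thrombomodulin protein level measured by ELISA 24 h after dosing.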 Conditions: primary human coronary artery smooth muscle cells; actives raise or lower the signal.

Read-out in assay [3]: Tissue Factor, F3 (gene 2152)
In words: BSK_CASM3C_TissueFactor: BioMAP Diversity Plus: CASM3C Assay for Tissue Factor Biomarker Activity (AID 2283052).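 Also: cell surface tissue factor protein level read by ELISA.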 Conditions: primary human coronary artery smooth muscle cells; actives raise or lower the signal.

Read-out in assay [4]: Interferon-gamma inducible Protein 10 (IP10), CXCL10 (gene 3627)
Description: BSK_hDFCGF_IP10: BioMAP Diversity Plus: hDFCGF Assay for Interferon-gamma inducible Protein 10 (IP10) Biomarker Activity (AID 2283053). To be noted: primary human foreskin fibroblasts; actives raise or lower the signal. Put shortly: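 ELISA quantification of IP-10 after a 24 h chemical exposure of human dermal foreskin fibroblast primary cultures. Both increases and decreases versus DMSO fitted.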

Read-out in assay [5]: Urokinase-type plasminogen activator receptor (uPAR), PLAUR (gene 5329)
Description: BSK_CASM3C_uPAR: BioMAP Diversity Plus: CASM3C Assay for Urokinase-type plasminogen activator receptor (uPAR) Biomarker Activity (AID 2283054).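 Also: cell-surface uPAR protein level quantified by ELISA.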 To be noted: primary human coronary artery smooth muscle cells; actives raise or lower the signal.

Read-out in assay [6]: Vascular cell adhesion molecule 1 (VCAM1), VCAM1 (gene 7412)
Description: BSK_CASM3C_VCAM1: BioMAP Diversity Plus: CASM3C Assay for Vascular cell adhesion molecule 1 (VCAM1) Biomarker Activity (AID 2283055).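 Also: VCAM-1 protein level quantified by ELISA on the cells.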 Conditions: primary human coronary artery smooth muscle cells; actives raise or lower the signal.

Read-out in assay [7]: Collagen III, COL3A1 (gene 1281)
In words: BSK_hDFCGF_CollagenIII: BioMAP Diversity Plus: hDFCGF Assay for Collagen III Biomarker Activity (AID 2283056). To be noted: primary human foreskin fibroblasts; actives raise or lower the signal. Put shortly:
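ELISA read-out of collagen III from human skin fibroblast cultures sampled 24 h post-dosing. Values were derived by bidirectional fitting relative to the DMSO vehicle control.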

Read-out in assay [8]: Epidermal growth factor receptor (EGFR), EGFR (gene 1956)
In words: BSK_hDFCGF_EGFR: BioMAP Diversity Plus: hDFCGF Assay for Epidermal growth factor receptor (EGFR) Biomarker Activity (AID 2283057). Conditions: primary human foreskin fibroblasts; actives raise or lower the signal. The method, boiled down:
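EGFR levels by ELISA in human dermal fibroblast cultures, 24 h post-treatment, fitted bidirectionally versus DMSO. Parallel wells stained with sulforhodamine B to detect overt cytotoxicity.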

Read-out in assay [9]: Interleukin-8 (IL8), CXCL8 (gene 3576)
In words: BSK_hDFCGF_IL8: BioMAP Diversity Plus: hDFCGF Assay for Interleukin-8 (IL8) Biomarker Activity (AID 2283058). Conditions: primary human foreskin fibroblasts; actives raise or lower the signal. Put shortly:
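Cells used are human skin primary fibroblasts. Chemical is added, cultures run 24 h, then IL-8 is quantified by ELISA, and gain or loss versus DMSO control is fitted in both directions.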

The nature of assay [10]: BSK_hDFCGF_Proliferation: Cell Proliferation Assessment in the BioMAP Diversity Plus: hDFCGF Assay (AID 2283059).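 Also: curves fitted for both rise and fall of signal versus DMSO baseline.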 Conditions: primary human foreskin fibroblasts. Put shortly:
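This proliferation readout used SRB total-protein staining of human foreskin fibroblasts […], normalized to DMSO with bidirectional curve fitting.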

Read-out in assay [11]: Macrophage colony-stimulating factor (MCSF), CSF1 (gene 1435)
Description: BSK_hDFCGF_MCSF: BioMAP Diversity Plus: hDFCGF Assay for Macrophage colony-stimulating factor (MCSF) Biomarker Activity (AID 2283060). To be noted: primary human foreskin fibroblasts; actives raise or lower the signal. Put shortly: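 Primary human foreskin fibroblasts dosed with chemical; 24 h later, M-CSF quantified by ELISA; curves fitted in both directions vs DMSO negative control.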

Assay [12] in a line: BSK_hDFCGF_SRB: Viability Assessment in the BioMAP Diversity Plus: hDFCGF Assay (AID 2283061).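 Also: cells exposed to compound for 24 h before the read.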 To be noted: primary human foreskin fibroblasts. The method, boiled down: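 Readout is SRB absorbance at 560 nm, reflecting total protein in parallel cultures of human foreskin fibroblasts harvested 24 h after chemical dosing. Activity was fitted bidirectionally relative to DMSO.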

Read-out in assay [13]: TIMP metallopeptidase inhibitor 1 (TIMP1), TIMP1 (gene 7076)
In words: BSK_hDFCGF_TIMP1: BioMAP Diversity Plus: hDFCGF Assay for TIMP metallopeptidase inhibitor 1 (TIMP1) Biomarker Activity (AID 2283062). Conditions: primary human foreskin fibroblasts; actives raise or lower the signal. Put shortly: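 Human skin fibroblasts (primary), hDFCGF system; compound exposure 24 h; TIMP-1 by ELISA; bidirectional fit vs DMSO negative control; overt cytotoxicity by SRB in parallel wells.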

Read-out in assay [14]: Monokine induced gamma interferon (MIG), CXCL9 (gene 4283)
Description: BSK_hDFCGF_MIG: BioMAP Diversity Plus: hDFCGF Assay for Monokine induced gamma interferon (MIG) Biomarker Activity (AID 2283063). To be noted: primary human foreskin fibroblasts; actives raise or lower the signal. The method, boiled down:
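Chemicals were added to primary human foreskin fibroblast cultures, which were sampled 24 h later. MIG levels were then quantified by ELISA and responses fitted in both directions relative to DMSO.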

Read-out in assay [15]: Matrix Metallopeptidase 1 (MMP1), MMP1 (gene 4312)
Description: BSK_hDFCGF_MMP1: BioMAP Diversity Plus: hDFCGF Assay for Matrix Metallopeptidase 1 (MMP1) Biomarker Activity (AID 2283064). To be noted: primary human foreskin fibroblasts; actives raise or lower the signal. Put shortly:
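Human foreskin fibroblasts exposed to chemical for 24 h; MMP1 detected by ELISA, with DMSO as baseline for bidirectional fitting.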

Read-out in assay [16]: Vascular cell adhesion molecule 1 (VCAM1), VCAM1 (gene 7412)
In words: BSK_hDFCGF_VCAM1: BioMAP Diversity Plus: hDFCGF Assay for Vascular cell adhesion molecule 1 (VCAM1) Biomarker Activity (AID 2283065).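 As to AC50: VCAM-1 protein level quantified by ELISA after 24 h chemical exposure.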 To be noted: primary human foreskin fibroblasts; actives raise or lower the signal. The method, boiled down:
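Human foreskin fibroblast primary cells, chemical exposure 24 h; VCAM-1 by ELISA; bidirectional fit, DMSO = negative control/baseline.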

Read-out in assay [17]: Plasminogen activator inhibitor-1 (PAI1), SERPINE1 (gene 5054)
Description: BSK_hDFCGF_PAI1: BioMAP Diversity Plus: hDFCGF Assay for Plasminogen activator inhibitor-1 (PAI1) Biomarker Activity (AID 2283066). To be noted: primary human foreskin fibroblasts; actives raise or lower the signal. Put shortly: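 PAI-1 levels in human dermal foreskin fibroblasts were quantified by ELISA 24 h after dosing, with gain or loss analysed against DMSO. Overt cytotoxicity was checked by sulforhodamine B total-protein staining in parallel cultures.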

Read-out in assay [18]: Intercellular Adhesion Molecule 1 (ICAM1), ICAM1 (gene 3383)
In words: BSK_KF3CT_ICAM1: BioMAP Diversity Plus: KF3CT Assay for Intercellular Adhesion Molecule 1 (ICAM1) Biomarker Activity (AID 2283067). Conditions: primary human keratinocytes with fibroblasts; actives raise or lower the signal. Put shortly: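 ICAM-1 levels are measured by ELISA 24 h after dosing a primary human co-culture of keratinocytes and foreskin fibroblasts. Activity in either direction is fitted relative to DMSO vehicle.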

Assay [19] in a line: BSK_KF3CT_SRB: Viability Assessment in the BioMAP Diversity Plus: KF3CT Assay (AID 2283069).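 Also: read 24 h after compound addition; fitted for both signal gain and loss against DMSO baseline.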 To be noted: primary human keratinocytes with fibroblasts. The method, boiled down: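 Overt cytotoxicity is assessed as total protein by sulforhodamine B staining in parallel human skin co-cultures at 24 h after dosing. DMSO serves as negative control and baseline.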
Read-out in assay [20]: Interferon-gamma inducible Protein 10 (IP10), CXCL10 (gene 3627)
Description: BSK_KF3CT_IP10: BioMAP Diversity Plus: KF3CT Assay for Interferon-gamma inducible Protein 10 (IP10) Biomarker Activity (AID 2283068). Conditions: primary human keratinocytes with fibroblasts; actives raise or lower the signal. Put shortly:
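Signal is secreted/surface IP-10 by ELISA in a human primary skin co-culture of keratinocytes and foreskin fibroblasts, taken 24 h post-dosing; DMSO served as negative control.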

For the compound `CC(C)[C@H](C(=O)O[C@H](C#N)c1cccc(Oc2ccccc2)c1)c1ccc(Cl)cc1`, the outcome in [1], in assay [3], in assay [4], in assay [5], in [6] and in [7] was inactive. In addition, the outcome in assay [8], in assay [9], in [11], in assay [12], in assay [13] and in assay [14] was inactive. The outcome in assay [16], in [17], in assay [18] and in assay [19] was inactive. The AC50 in assay [2] is 4.81 µM (active); in [10] it was 3.36 µM (active); in assay [15], 3.97 µM (active).

Regarding `CCCCOC(=O)c1ccccc1C(=O)O`, the result in assay [1], in assay [2], in assay [3], in assay [4], in assay [5] and in assay [6] was inactive. Besides, the outcome in [8], in assay [9], in assay [10], in assay [11], in assay [12] and in assay [13] was inactive. Also, the outcome in assay [14], in assay [15], in [16], in assay [17], in assay [18] and in assay [20] was inactive. Besides, the result in [19] was inactive.

Take `C=C(C)[C@H]1Cc2c(ccc3c2O[C@@H]2COc4cc(OC)c(OC)cc4[C@@H]2C3=O)O1`: the result in assay [1], in assay [3], in [4], in assay [5], in assay [6] and in assay [7] was inactive. For the same compound, the result in [11], in assay [12], in assay [13], in assay [14], in assay [15] and in assay [17] was inactive. The result in assay [18] was inactive. Moreover, the AC50 is 0.164 µM (active) in [2]; 0.771 µM (active) in [8]; 0.486 µM (active) in assay [10]; 7.69 µM (active) in assay [16]; 31.8 µM (active) in assay [20]; 3.97 µM (active) in assay [19].

Regarding `COP(=O)(OC)OC(Br)C(Cl)(Cl)Br` (configuration not stated), the AC50 in assay [1] is 28.8 µM (active); in assay [4], 13.9 µM (active); in assay [5] it was 32 µM (active); in assay [6], 18.5 µM (active); in assay [7], 31.5 µM (active); in [10], 2.6 µM (active). The AC50 in assay [11] was 16.4 µM (active); in assay [12] it was 20 µM (active); in assay [13] it was 15.7 µM (active); in [14], 17.5 µM (active); in assay [15], 32.7 µM (active); in [16] it was 13.4 µM (active). Further, the AC50 in assay [17] was 30.1 µM (active); in [18] it was 31.1 µM (active); in [20], 30 µM (active); in assay [19], 26.1 µM (active). The outcome in [2], in assay [3] and in [8] was inactive.

`CCOP(=S)(OCC)Oc1cc(C)nc(C(C)C)n1`: the result in assay [1], in assay [2], in [3], in [4], in assay [5] and in assay [6] was inactive. Besides, the result in assay [8], in assay [9], in assay [10], in assay [11], in assay [12] and in [13] was inactive. For the same compound, the outcome in assay [14], in [15], in assay [16], in [17], in assay [18] and in assay [20] was inactive. Besides, the outcome in assay [19] was inactive.

On to `CCC(=O)Nc1ccc(Cl)c(Cl)c1`, for which the result in [1], in assay [2], in [3], in assay [4], in assay [5] and in [6] was inactive. The result in assay [7], in assay [8], in [10], in assay [11], in assay [12] and in assay [13] was inactive. Besides, the result in [14], in assay [15], in assay [16], in assay [17], in assay [18] and in [20] was inactive. For the same compound, in [19], the outcome was inactive.

With `CCc1cccc(C)c1N(C(=O)CCl)C(C)COC` (configuration not stated), the result in [1], in [2], in [3], in assay [5], in assay [6] and in assay [7] was inactive. Also, the outcome in [8], in [11], in [12], in assay [13], in assay [14] and in [15] was inactive. Also, the result in assay [16], in [18] and in assay [19] was inactive. In addition, the AC50 in assay [4] was 20 µM (active); in assay [10], 16.1 µM (active); in [20], 33.2 µM (active).

These data come from PubChem BioAssay (EPA / NIEHS).
